What all share (experiment): NCI-60 one-dose screen, 48 h (100 = growth as untreated, 0 = no growth, -100 = all killed)
Common to all, as to conditions: 10 µM unless noted

The subject of assay [1] is HCT-15 colon.
Assay [2] relates to HT29 colon.
The test system of assay [3] is SNB-75 CNS.
Assay [4] concerns SNB-19 CNS.
Assay [5] has as its system U251 CNS.
Assay [6] has as its system PC-3 prostate.
Assay [7] has as its system UACC-62 melanoma.
Assay [8] deals with LOX IMVI melanoma.
The test system of assay [9] is SK-MEL-28 melanoma.
Assay [10] deals with SK-MEL-5 melanoma.

The panel holds about 83,000 compounds, 20% with a hit somewhere; the sample as a whole holds those more often.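 Percent growth is the endpoint: 0 to 100 indicates growth inhibition (40 means 60% inhibition), 0 means no net growth, and negative values indicate cell death.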 Values without a mark were called inactive. Activity calls are given as the source filed them. Rule for the calls: active = growth percent below 10; inactive = the rest.

The text below walks through data of PubChem BioAssay (NCI).

On to `COc1cc(/C=C/c2cc(/C=C/c3ccc(O)c(OC)c3)n(-c3ccc(Cl)cc3)c(=O)n2)ccc1O`, for which the growth is 85.4% in assay [1]; -5.09% (active) in [2]; 69.7% in assay [3]; 91% in [4]; 75.5% in assay [5]; 77.3% in assay [6]. Moreover, the results for the growth in [7], in [8] and in assay [9] were 80.6%, 61.6% and 81.6%, respectively.
In the case of `COc1cc2c(cc1-c1c(C)noc1C)ncc1nc(C3CC3)n([C@H](C)COC(F)F)c12`, the growth was 23.9% in assay [1]; 17.3% in assay [2]; 34.3% in [3]; 60.1% in assay [4]; 52.8% in assay [5]; 39.1% in assay [6]. The growth is 25.5% in [7], 15.5% in [8] and 63.5% in assay [9].
In the case of `Cn1nc(-c2ccccc2)c2c(-c3ccccc3)onc2c1=O`, the growth in [1] is 38.3%; in assay [2], 1.6% (active); in assay [3] it was 20.9%; in assay [4], 34.3%; in [5], 25.2%; in assay [6] it was 32.4%. The growth in assay [7] was 38.1%; in assay [8], 53.4%; in assay [9], 74.5%.
On to `COc1cccc(-c2nn(-c3ccccc3)cc2-c2ccnc(NCCNS(=O)(=O)c3ccc(Cl)cc3)c2)c1`, for which the growth in [1] was 24.1%; in assay [2], 11.6%; in assay [3] it was 66.2%; in [4] it was 46%; in assay [5] it was 31.2%; in assay [6], 10.6%. Besides, in [8], the growth was 24.5%.
`COc1cc2[nH]c(C(=O)c3cc(OC)c(OC)c(OC)c3)c(N)c2cc1C#CC1CC1`: the growth in [1] was 23.1%; in [2], 5.53% (active); in [3], -4.88% (active); in assay [4], 45.1%; in [5] it was 45%; in [6], 16.7%. Also, the values for the growth in assay [8] and in assay [9] were 36.1% and 35.2%, respectively.
`COc1cccc(-c2nn(-c3ccccc3)cc2-c2ccnc(NCCCNS(=O)(=O)c3ccccc3)c2)c1`: the growth in assay [1] was 26.5%; in assay [2], 19%; in assay [3], 62.1%; in [4], 47.9%; in assay [5], 34%; in assay [6], 15.7%. Also, the growth in assay [8] was 33.1%.
Turning to `N#CC1=C(N)Oc2ccc3ccccc3c2C1c1ccccc1Cl` (configuration not stated), the growth in assay [1] was 24%; in assay [2], 22.2%; in [3], -2.04% (active); in assay [4] it was 33.9%; in assay [5], 37.2%; in assay [6] it was 46.1%. For the same compound, the growth is 24.2% in assay [7] and 61.1% in assay [9].
With `CC(C)C[C@@H](NC(=O)[C@@H](Cc1ccccc1)NC(=O)c1cnccn1)B1O[C@H]2[C@H](O)[C@@H](C(=O)NCCCC[C@@H]3NC(=O)[C@@H](Cc4ccccc4)NC(=O)[C@H](CC(=O)O)NC(=O)CNC(=O)[C@H](CCCN=C(N)N)NC3=O)O[C@@H](CN)[C@H]2O1`, the growth in assay [1] is -54% (active); in assay [2], -73.4% (active); in assay [3] it was -65.4% (active); in assay [4], -10.1% (active); in assay [5], -58.6% (active); in assay [6] it was -34.3% (active). Further, the growth is -86.1% (active) in assay [8] and -30.1% (active) in assay [9].
`Cc1ccc(NC2CC(=O)N(c3c(C)cc(C)cc3C)C2=O)c(C)c1` (configuration not stated): the growth in assay [1] was 105%; in assay [2], 106%; in [3] it was 105%; in [4], 92.6%; in assay [5], 95.8%; in assay [6], 95.3%. The growth in assay [7] was 94.3%; in assay [9] it was 109%.
For the compound `COc1cccc(-c2nn(-c3ccccc3)cc2-c2ccnc(NCCNS(=O)(=O)c3ccc(C(F)(F)F)cc3)c2)c1`, the growth is 11.9% in assay [1]; -14.6% (active) in assay [2]; 46.8% in assay [3]; 21.8% in [4]; 15.4% in [5]; 5.74% (active) in [6]. In assay [8], the growth was 4.44% (active).
As to `CC(=O)Nc1cc(F)cc(C(F)(F)F)c1Cl`, the growth was 102% in [1]; 101% in assay [2]; 83.2% in [3]; 106% in assay [4]; 105% in [5]; 95.7% in assay [6]. Moreover, the growth in assay [7] was 102%; in assay [8], 92.1%; in [9], 101%.
As to `CCOC(=O)C1OC1(c1ccccc1)c1ccccc1` (configuration not stated), the growth was 109% in assay [1]; 107% in assay [2]; 108% in assay [3]; 107% in [4]; 100% in assay [5]; 98.7% in [6]. In addition, the results for the growth in assay [7], in [8] and in assay [9] were 98%, 113% and 119%, respectively.
For `Fc1ccc2nc(-c3cc(-c4ccc5c(c4)OCO5)n[nH]3)[nH]c2c1`, the growth in assay [1] is 57.5%; in assay [2] it was 61.6%; in [3], 35.6%; in assay [4], 72.1%; in assay [5], 41.1%; in assay [6], 23.3%. Moreover, the growth was 53.7% in assay [7] and 75.3% in assay [9].
Take `Fc1ccc(Nc2ccc3c(OCCCN4CCOCC4)cccc3n2)cc1F`: the growth in assay [1] is 34%; in assay [2], 6.29% (active); in assay [3], 66.6%; in assay [4], 90.5%; in [5] it was 64.2%; in assay [6], 80.5%. For the same compound, the growth in assay [7] was 62.4%; in assay [8], 6.82% (active); in assay [9], 80.4%.
With `COc1cc2c(cc1-c1c(C)noc1C)ncc1nc(C3CCCCC3)n([C@@H](C)COC(F)F)c12`, the growth is 20.9% in assay [1]; 13.5% in assay [2]; 31.3% in [3]; 45.6% in assay [4]; 47.1% in assay [5]; 30.3% in [6]. In addition, the growth in assay [7] is 21.9%; in assay [8] it was 12.5%; in assay [9] it was 45.8%.
Turning to `Cn1cc(-c2nc(-c3c[nH]c4ncccc34)cs2)c2cc(Cl)ccc21`, the growth is 31.2% in assay [1]; 38.5% in assay [2]; 63.6% in [3]; 74.4% in [4]; 40% in assay [5]; 42.4% in assay [6]. Also, the growth in assay [7] is 64.3%; in assay [9], 80.1%.
As for `CNC(=O)c1cc(Oc2ccc3nc(NC(=O)Nc4ccc(Cl)cc4)sc3c2)ccn1`, the growth in [1] was 84.8%; in [2] it was 68.8%; in [3] it was 50.6%; in assay [4], 59.3%; in assay [5], 37.3%; in [6], 66%. The growth in [8] is 51.6%.
Regarding `COC(=O)[C@]12CC[C@@H](C)[C@H](C)[C@@H]1C1=CC[C@@H]3[C@@]4(C)C(c5ncon5)=C[C@@](C)(CO)C4=CC[C@@]3(C)[C@]1(C)CC2`, the growth in assay [1] was -64.9% (active); in assay [2], -68.2% (active); in assay [3], 55.5%; in [4], 6.01% (active); in assay [5], -59.5% (active); in assay [6], -12.7% (active). The growth in assay [8] was -93.7% (active).
With `Nc1ccc(Cl)cn1`, the growth is 98.6% in [1]; 96.9% in assay [2]; 80.2% in assay [3]; 107% in assay [4]; 94.3% in [5]; 90% in assay [6]. Further, the figures for the growth in assay [8] and in [9] were 92.7% and 110%, respectively.
For `CC1(C)NC2=C(C(Nc3cccnc3)N1)C(c1ccc([N+](=O)[O-])cc1)C(C(=O)c1ccc(N=[N+]=[N-])cc1)O2` (configuration not stated), the growth in assay [1] was 104%; in assay [2], 113%; in assay [3] it was 96.2%; in assay [4] it was 98.7%; in [5] it was 101%; in assay [6], 98.9%. In addition, the growth is 97.1% in assay [7] and 103% in assay [9].
`O=C1c2cc3c(cc2-c2c1c1ccc(F)cc1c(=O)n2CCCN1CCOCC1)OCO3`: the growth in assay [1] was 72.5%; in [2], 42%; in assay [3] it was 53.9%; in assay [4] it was 39.1%; in [5] it was 14.2%; in assay [6], 60%. Also, the growth in assay [7] is 13.3%; in assay [8], 8.74% (active); in assay [9] it was 80.1%.
For the compound `Cn1c(/C(C#N)=C/c2ccc3ccccc3c2)cc2ccccc21`, the growth in assay [1] is 5.67% (active); in assay [2], 21.8%; in assay [3], 15.3%; in assay [4], 23.9%; in [5], 34.1%; in assay [6], 28.8%. Besides, the growth in assay [7] is 18.7%; in assay [9] it was 63.4%.
As for `N=c1ccc2nc3c(cc(N)c4ccccc43)oc-2c1`, the growth in [1] is -69.9% (active); in [2] it was -63% (active); in [3] it was -100% (active); in [4] it was -94.7% (active); in assay [5], -87.8% (active); in assay [6], -39.3% (active). Moreover, the growth in [8] was -95.6% (active); in assay [9], -78.8% (active).
As for `S=c1[nH]nc2ccccn12`, the growth was 101% in assay [1]; 87.5% in assay [2]; 88.7% in assay [3]; 110% in assay [4]; 114% in [5]; 108% in assay [6]. Also, the growth in [7] is 108%; in [9] it was 109%.
Regarding `Cn1c(=O)c2c(nc(N3CCCC3)n2C)n(C)c1=O`, the growth in assay [1] was 103%; in [2], 94.5%; in assay [3], 89.9%; in assay [4], 106%; in assay [5], 87.5%; in assay [6], 91.2%. Besides, the growth in assay [8] is 96.5%; in [9], 104%.
For `CC(=O)O[C@H]1CC[C@]2(C)[C@H]3CC=C4[C@@H]5[C@H](C)[C@@H](C)CC[C@]5(C(=O)NCCNCCNCCN)CC[C@@]4(C)[C@]3(C)CC[C@H]2C1(C)C`, the growth was 63.3% in assay [1]; 42.5% in [2]; 70.8% in assay [3]; 82.6% in [4]; 70.1% in [5]; 96.3% in assay [10]. The growth in assay [7] was 91.7%; in [9], 90.1%.
Consider `OCCNc1nc(Nc2ccc(Cl)c(Cl)c2)nc2ccccc12`, for which the growth in [1] was 26.2%; in assay [2] it was 9.9% (active); in [3], 61.1%; in assay [4] it was 55.5%; in assay [5], 34.2%; in assay [10], 34%. Also, the growth in assay [7] is 57.1%; in assay [8], 34.1%; in assay [9], 73.6%.
`Cn1cc(-c2nc(-c3c[nH]c4ncccc34)cs2)c2cc(F)ccc21`: the growth in [1] was 19.6%; in assay [2], 19.6%; in assay [3], 31.6%; in assay [4], 53.3%; in assay [5] it was 36.7%; in assay [6] it was 33.6%. The growth in assay [9] is 60.5%.
